Laboratory results as given in PMC11062922 (Nature Chemical Biology, 2023).
Like-named read-outs stand apart in the source and are kept apart here.

Columns and labels:
Design in all cases: species or system human, MV4-11 + K-562 + COLO205 + SK-N-BE2 + OVCAR-8
CDK16 = conditions: read-out: apparent Kd; compound concentrations:100 nM and 1000 nM (sheet 'Samples'); n = 1
CDK17 = conditions: read-out: apparent Kd; compound concentrations:100 nM and 1000 nM (sheet 'Samples'); n = 1
CDK6 = conditions: read-out: apparent Kd, n = 1
CDK7 = conditions: read-out: apparent Kd, n = 1
CDK9 = conditions: read-out: apparent Kd; compound concentrations:100 nM and 1000 nM (sheet 'Samples'); n = 1
CDKL5 = conditions: read-out: apparent Kd; compound concentrations:100 nM and 1000 nM (sheet 'Samples'); n = 1
EPHB2 = conditions: read-out: apparent Kd; compound concentrations:100 nM and 1000 nM (sheet 'Samples'); n = 1
ERCC2 = conditions: read-out: apparent Kd, n = 1
FER = conditions: read-out: apparent Kd, n = 1
GSK3A = conditions: read-out: apparent Kd; compound concentrations:100 nM and 1000 nM (sheet 'Samples'); n = 1
GSK3B = conditions: read-out: apparent Kd; compound concentrations:100 nM and 1000 nM (sheet 'Samples'); n = 1
ICK = conditions: read-out: apparent Kd; compound concentrations:100 nM and 1000 nM (sheet 'Samples'); n = 1
MAPK7 = conditions: read-out: apparent Kd; compound concentrations:100 nM and 1000 nM (sheet 'Samples'); n = 1
NQO2 = conditions: read-out: apparent Kd; compound concentrations:100 nM and 1000 nM (sheet 'Samples'); n = 1
PDGFRB = conditions: read-out: apparent Kd; compound concentrations:100 nM and 1000 nM (sheet 'Samples'); n = 1
TNK1 = conditions: read-out: apparent Kd, n = 1
TNK2 = conditions: read-out: apparent Kd, n = 1
CDC42 = conditions: read-out: apparent Kd; compound concentrations: 100 nM and 1000 nM (sheet 'Samples'), CATDS: 0.310592027425942; n = 1
MDN1 = conditions: read-out: apparent Kd; compound concentrations: 100 nM and 1000 nM (sheet 'Samples'), CATDS: 0.33246338126543201; n = 1
RIOK2 = conditions: read-out: apparent Kd; compound concentrations: 100 nM and 1000 nM (sheet 'Samples'), CATDS: 0.36068630579871103; n = 1
CDK10 = conditions: read-out: apparent Kd; compound concentrations:100 nM and 1000 nM (sheet 'Samples'); n = 1
ILK = conditions: read-out: apparent Kd; compound concentrations:100 nM and 1000 nM (sheet 'Samples'); n = 1
PKN1 = conditions: read-out: apparent Kd; compound concentrations:100 nM and 1000 nM (sheet 'Samples'); n = 1
PRKCB = conditions: read-out: apparent Kd; compound concentrations: 100 nM and 1000 nM (sheet 'Samples'), CATDS: 0.15520106797875899; n = 1
PRKCI = conditions: read-out: apparent Kd; compound concentrations:100 nM and 1000 nM (sheet 'Samples'); n = 1
RPS6KA6 = conditions: read-out: apparent Kd; compound concentrations:100 nM and 1000 nM (sheet 'Samples'); n = 1
RPS6KB1 = conditions: read-out: apparent Kd; compound concentrations:100 nM and 1000 nM (sheet 'Samples'); n = 1
PIM2 = conditions: read-out: apparent Kd; compound concentrations: 100 nM and 1000 nM (sheet 'Samples'), CATDS: 0.49047797816886901; n = 1
GAK = conditions: read-out: apparent Kd; compound concentrations: 100 nM and 1000 nM (sheet 'Samples'), CATDS: 0.12538076296612899; n = 1
PIK3CA = conditions: read-out: apparent Kd; compound concentrations: 100 nM and 1000 nM (sheet 'Samples'), CATDS: 0.31694320747902399; n = 1
[1] = compound concentrations:100 nM and 1000 nM (sheet 'Samples')

CN1CCC(C(=O)Nc2n[nH]c3nc(-c4ccc(O)cc4)c(Br)cc23)CC1.O=C(O)/C=C\C(=O)O [SB-732881-H]
potency estimated from few doses (CDK16): 0.531 µM | potency estimated from few doses (CDK17): 0.459 µM | potency estimated from few doses (CDK6; [1]): 0.786 µM | potency estimated from few doses (CDK7; [1]): 0.732 µM | potency estimated from few doses (CDK9): 0.234 µM | potency estimated from few doses (CDKL5): 0.021 µM | potency estimated from few doses (EPHB2): 1.1 µM | potency estimated from few doses (ERCC2; [1]): 0.985 µM | potency estimated from few doses (FER; [1]): 1.27 µM | potency estimated from few doses (GSK3A): 0.00251 µM | potency estimated from few doses (GSK3B): 0.00866 µM | potency estimated from few doses (ICK): 1.16 µM | potency estimated from few doses (MAPK7): 1.76 µM | potency estimated from few doses (NQO2): 1.59 µM | potency estimated from few doses (PDGFRB): 1.73 µM | potency estimated from few doses (TNK1; [1]): 0.744 µM | potency estimated from few doses (TNK2; [1]): 0.964 µM

Cn1cc(C2=C(c3cccc4ccccc34)C(=O)NC2=O)c2ccccc21 [RO0317253-000]
potency estimated from few doses (CDC42): 2.18 µM | potency estimated from few doses (MDN1): 1.89 µM | potency estimated from few doses (RIOK2): 1.62 µM

CC(=O)Nc1cccc(C#Cc2cncnc2Nc2ccc(OCc3cccc(F)c3)c(Cl)c2)c1 [GW703087X]
potency estimated from few doses (CDK10): 1.54 µM

CN1C[C@@H]2Cn3c(c(C4=C(c5cn(C)c6ccccc56)C(=O)NC4=O)c4ccccc43)C[C@H]2C1.Cl [RO0320557-001]
potency estimated from few doses (CDK10): 1.2 µM | potency estimated from few doses (GSK3A): 0.0534 µM | potency estimated from few doses (GSK3B): 0.0415 µM | potency estimated from few doses (ILK): 2.35 µM | potency estimated from few doses (PKN1): 2.49 µM | potency estimated from few doses (PRKCB): 0.0203 µM | potency estimated from few doses (PRKCI): 1.93 µM | potency estimated from few doses (RPS6KA6): 0.386 µM | potency estimated from few doses (RPS6KB1): 0.104 µM

O=C(Nc1n[nH]c2cc(-c3ccccc3F)ccc12)C1CC1 [SB-733371]
potency estimated from few doses (CDK6; compound concentrations: 100 nM and 1000 nM (sheet 'Samples'), CATDS: 0.50989905801732505): 1.67 µM | potency estimated from few doses (PIM2): 1.8 µM

Nc1c(C(=O)c2cccc(C(O)CO)c2)cnn1-c1ccc(F)cc1 (stereo not drawn) [RO3200567-000]
potency estimated from few doses (CDK7; compound concentrations: 100 nM and 1000 nM (sheet 'Samples'), CATDS: 0.117624966951351): 1.73 µM | potency estimated from few doses (ERCC2; compound concentrations: 100 nM and 1000 nM (sheet 'Samples'), CATDS: 0.117960560736162): 1.71 µM | potency estimated from few doses (FER; compound concentrations: 100 nM and 1000 nM (sheet 'Samples'), CATDS: 0.13650868273140601): 1.2 µM | potency estimated from few doses (GAK): 1.46 µM | potency estimated from few doses (PIK3CA): 0.285 µM | potency estimated from few doses (TNK1; compound concentrations: 100 nM and 1000 nM (sheet 'Samples'), CATDS: 0.145879794624587): 1.04 µM | potency estimated from few doses (TNK2; compound concentrations: 100 nM and 1000 nM (sheet 'Samples'), CATDS: 0.149039092060825): 0.993 µM
